Compound activity (PubChem BioAssay)
ASK1 primary: inhibitors of human ASK1 kinase; Q99683; AlphaScreen MKK6 phosphorylation by ASK1, luminescence; inhibition, % at 7.44 µM; actives 0.99% (n = 22,000); in the data active = inhibition above about 35%;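 also: 0% = median of compound wells and 100% = no enzyme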
Target sequence (Q99683 whole entry, looked up): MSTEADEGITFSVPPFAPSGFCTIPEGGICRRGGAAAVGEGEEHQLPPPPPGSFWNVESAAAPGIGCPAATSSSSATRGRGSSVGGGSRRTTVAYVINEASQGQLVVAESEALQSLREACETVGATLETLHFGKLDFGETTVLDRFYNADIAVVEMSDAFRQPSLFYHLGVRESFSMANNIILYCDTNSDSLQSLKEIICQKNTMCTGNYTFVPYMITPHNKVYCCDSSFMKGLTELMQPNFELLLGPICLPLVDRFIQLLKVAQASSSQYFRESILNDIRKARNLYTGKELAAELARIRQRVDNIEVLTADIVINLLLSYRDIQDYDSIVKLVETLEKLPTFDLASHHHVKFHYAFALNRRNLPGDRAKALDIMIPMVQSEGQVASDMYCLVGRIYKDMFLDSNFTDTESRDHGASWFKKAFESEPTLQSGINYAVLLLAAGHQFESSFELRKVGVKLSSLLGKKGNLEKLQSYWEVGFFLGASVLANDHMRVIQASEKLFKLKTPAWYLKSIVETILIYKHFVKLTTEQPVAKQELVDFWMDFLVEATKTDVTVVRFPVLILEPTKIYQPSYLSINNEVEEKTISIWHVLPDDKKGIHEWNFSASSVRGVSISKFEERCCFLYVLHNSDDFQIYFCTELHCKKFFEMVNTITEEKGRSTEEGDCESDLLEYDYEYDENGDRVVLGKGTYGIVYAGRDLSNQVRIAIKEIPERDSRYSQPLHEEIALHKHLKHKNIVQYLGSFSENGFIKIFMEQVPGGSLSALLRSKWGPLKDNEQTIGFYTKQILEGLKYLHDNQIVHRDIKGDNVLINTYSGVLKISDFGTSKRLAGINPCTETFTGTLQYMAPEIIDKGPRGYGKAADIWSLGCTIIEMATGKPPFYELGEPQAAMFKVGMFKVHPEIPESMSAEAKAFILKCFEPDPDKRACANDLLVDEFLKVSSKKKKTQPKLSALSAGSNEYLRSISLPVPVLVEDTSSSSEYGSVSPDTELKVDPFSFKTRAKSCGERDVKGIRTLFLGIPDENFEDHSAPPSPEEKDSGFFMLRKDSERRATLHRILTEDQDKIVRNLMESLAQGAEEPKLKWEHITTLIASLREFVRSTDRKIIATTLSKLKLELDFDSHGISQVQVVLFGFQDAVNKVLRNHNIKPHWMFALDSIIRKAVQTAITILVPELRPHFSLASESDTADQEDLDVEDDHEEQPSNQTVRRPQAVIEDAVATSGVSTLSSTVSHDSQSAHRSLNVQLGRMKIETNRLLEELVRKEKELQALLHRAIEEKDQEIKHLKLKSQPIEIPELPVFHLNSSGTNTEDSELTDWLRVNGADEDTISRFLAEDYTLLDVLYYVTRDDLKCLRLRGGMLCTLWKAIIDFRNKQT
ULK1 primary: human ULK1 kinase inhibition, primary screen; AlphaScreen Atg13 phosphorylation by ULK1, luminescence; inhibition, % at 5.96 µM; actives 1.9% (n = 30,000); in the data active = inhibition above about 43%;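 also: 0% = median of compound wells and 100% = no enzyme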
The depositor's hits bear a star; x = no result shown; ! = a repeat was not active. This is a sample that favours compounds with a hit; in the whole collection about 2.5% have one here.

SMILES	ASK1 primary	ULK1 primary
O=C1N(Cc2cccc(Cl)c2)CCN1c1ccc(C(F)(F)F)cn1	x	-10
c1ccc(Oc2ccc(Nc3nc(N4CCOCC4)nc4c3ncn4-c3ccsc3)cc2)cc1	24	2
O=C(NC1CC1)c1ccnc(N2CCN(Cc3ccc4c(c3)OCO4)CC2)c1	10	-5
Cn1cc(-c2cc(Nc3ccc(N4CCOCC4)cc3)ncc2F)cn1	1	25
CCNc1nc(Nc2ccc3c(c2)OCO3)nc(N(CC)CC)n1	5	20
CCN(CC)c1nc(NCCc2ccc(OC)cc2)nc(Nc2ccncn2)n1	-3	-11
O=C(CSc1ccccc1)NCc1nc2ccncc2[nH]1	-13	-8
CNC(=O)c1cccc(Nc2ccnc(Nc3ccccn3)c2)c1	1	0
O=C(Cc1cn(-c2ccc(Nc3ccccc3)nn2)c2ccccc12)NCCc1ccc(O)cc1	-1	-11
FC(F)(F)c1ccc(Nc2nc(NCc3ccccc3)c3ncn(C4CCCCC4)c3n2)cc1	4	-11
COc1ccc(-c2nc(C(=O)NCc3cccc(C(F)(F)F)c3)cs2)cn1	0	7
O=C(c1nc2ccc(F)cc2[nH]1)N1CCC(c2nc(-c3ccncc3)no2)CC1	-9	-1
C[n+]1c2cc(N)ccc2cc2ccc(N)cc21	x	71*
O=C(Nc1ccc(N2CCOCC2)cc1)c1cccc(Nc2ccncn2)n1	-30	52*
O=C(NCCCN1CCCC1=O)c1cccc(-c2ccccc2)n1	7	11
O=C(Cc1cn(-c2ccc(NCCCN3CCCC3=O)nn2)c2ccccc12)NCc1ccccc1	-7	-7
c1ccc(OCCNc2nc(NCCN3CCOCC3)nc3c2ncn3C2CCCCC2)cc1	-8	-10
NC(=O)c1ccccc1Nc1cc(Oc2ccccc2F)ncc1C(F)(F)F	1	-8
COc1cnc(Nc2ccc(N3CCOCC3)cc2)nc1-c1ccc(S(C)(=O)=O)cc1	16	46*
NC(=O)c1ccc(-c2cccc(C(=O)NC3CC3)c2)cc1	-20	-16
COc1cc(Nc2nc3ccc(C(=O)NC4CCN(Cc5ccccc5)CC4)cc3s2)cc(OC)c1OC	2	6
CNS(=O)(=O)c1ccccc1Nc1cc(Nc2ccc3c(c2)CCC(=O)N3)ncc1C(F)(F)F	-40	90*
COc1cc2nc(Oc3ccccc3)nc(Nc3ccc(N4CCOCC4)cc3)c2cc1OC	2	-15
Cn1nnc(-c2ccc(Nc3nccc(-c4ccc(N5CCC(O)CC5)c(C#N)c4)n3)cc2)n1	0	28
N#C/C(=C\c1cccc([N+](=O)[O-])c1)C(=O)Nc1ccc([N+](=O)[O-])cc1Br	x	45*
SMILES	ASK1 primary	ULK1 primary
CC(C)n1c(Nc2cccc(N(C)C)c2)nc2c(Nc3ccc(N4CCOCC4)cc3)ncnc21	37*	22
N[C@@H]1CC[C@H](C(=O)Nc2ccc3cnccc3c2)C1	-2	8
CCCCCCCCCCCCCCCC[N+](C)(C)CC	x	-10
CCCCNC(=O)c1ccc(Cl)cc1O	x	43*!
O=C(O)c1cccc(NC(=O)c2cc3cc(Br)ccc3oc2=O)c1	x	2
OC1CCN(c2cc(-c3ccc(F)cc3)nc(-c3cccnc3)n2)CC1	x	-19
Cc1cc(NCCN(C(C)C)C(C)C)nc(-c2c(C)nn(C)c2C)n1	-31	-32
CC(C)n1cnc2c(Nc3ccccc3)nc(Cl)nc21	-3	30
Cc1ncn(-c2ccc(Nc3ncc4cccc(-c5nccs5)c4n3)cc2)n1	11	50*
CS(=O)(=O)Nc1ccc(-c2ccnc(Nc3ccc(N4CCOC4=O)cc3)n2)cc1	-3	70*
CC(=O)Nc1ccc(O)cc1	x	-2
COc1ccc(-c2ncc(C)c(Nc3ccc(N4CCOCC4)cc3)n2)cc1	9	4
CCCCC(CC)COC(=O)CC(C(=O)OCC(CC)CCCC)S(=O)(=O)O (stereo not given)	x	54*
CC(=O)Nc1ccc(Nc2nc(Nc3ccc(N4CCOCC4)cc3)nc3c2ncn3C2CCCCC2)cc1	8	48*
O=C(Nc1ccc(N2CCOCC2)cc1)c1cccc(Nc2ccc(-n3ccnc3)cc2)n1	-3	50*
c1ccc(Nc2ccnc(Nc3ccncc3)n2)cc1	3	17
c1cc(Nc2cc(Nc3ccc4c(c3)OCO4)ncn2)ncn1	23	60*
Cc1cnc(Nc2ccc(-n3ccnc3)cc2)nc1Nc1ccccc1	-33	35
COc1ccc(CC(=O)Nc2ncc3ccc(-c4cn[nH]c4)cc3c2Cl)cc1	1	83*
CNC(=O)c1ccccc1Nc1cc(Nc2ccc(C(=O)NC[C@H](O)C(=O)N(C)C)cc2OC)ncc1C(F)(F)F	6	89*
CS(=O)(=O)c1ccc(-c2ccnc(Nc3ccc(C(N)C(F)(F)F)cc3)n2)cc1 (stereo not given)	-21	20
COc1cc2nc(Nc3ccccc3)nc(NCCOc3ccccc3)c2cc1OC	-6	-18
c1ccc(CN2CCC(Nc3nccc(Nc4ccc(N5CCOCC5)cc4)n3)CC2)cc1	16	14
COc1cc(Nc2cc(C)nc(-c3ccccc3)n2)cc(OC)c1OC	9	3
COc1cnc(Nc2ccc(N3CCOCC3)cc2)nc1Nc1ccccc1C(N)=O	-83	85*
SMILES	ASK1 primary	ULK1 primary
N#Cc1c(N)sc(=S)c2c1CCN(Cc1ccccc1)C2	x	75*
NC(CO)C(=O)O (stereo not given)	x	2
Nc1cccc(-c2cc(NCc3cccnc3)nc(N)n2)c1	-3	55*
N#Cc1cc(-c2ccnc(Nc3ccc(CN4CCCCC4)cc3)n2)cc(N2CCOCC2)c1	16	71*
Cc1cnnn1-c1ccc(Nc2nccc(-c3ccc(NS(C)(=O)=O)cc3)n2)cc1	6	49*
Cc1cc(Nc2ccc3c(c2)OCO3)nc(Nc2cnccn2)n1	19	6
Cc1cc(Nc2ccc(N3CCOCC3)cc2)nc(N2CCc3ccccc3C2)n1	58*	-3
CN1CCN(C(=O)CCc2ccc3c(c2)CCO3)CC1	x	1
c1cn(-c2ccc(Nc3nccc(-c4cncc(N5CCOCC5)c4)n3)cc2)cn1	-14	34
c1cc(-n2cnc(N3CCOCC3)n2)ccc1Nc1cc2cc(-c3cn[nH]c3)ccc2cn1	-6	87*
CS(=O)(=O)N(CC(=O)Nc1ccccc1C(F)(F)F)c1cccc2ccccc12	x	-3
COc1ccc(S(=O)(=O)/N=C2\C=CC(=O)C(Cl)=C2)cc1	x	44*
CCCNc1nc(NCCCN2CCCC2=O)nc2c1ncn2-c1ccsc1	-32	9
CCOc1cccc2cc(-c3csc(NC(=O)C4CC4)n3)oc12	x	-17
Cc1ccc(-c2cccc3cnc(Nc4ccc(C(=O)NC5CC5)cc4)nc23)cn1	-37	62*
Cc1nnc(SCC(=O)Nc2ccccc2C)s1	x	3
COc1ccc(-c2cccc(C(=O)NCc3nc4ccccc4[nH]3)c2)cn1	-10	-16
COc1cc(Nc2cc(NCc3ccc4c(c3)OCO4)nc(N)n2)cc(OC)c1OC	-1	-5
